According to ChEMBL document CHEMBL1961873, “Compounds: GSK PKIS; Assays: Nanosyn kinase panel” (2012):

Tests used:
[1] = biological target: T1, Muscle, skeletal receptor tyrosine-protein kinase (Homo sapiens) (UniProt O15146); details: at 1 µM;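 note: reported value is the mean percent inhibition of MuSK kinase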
T1 sequence (whole entry): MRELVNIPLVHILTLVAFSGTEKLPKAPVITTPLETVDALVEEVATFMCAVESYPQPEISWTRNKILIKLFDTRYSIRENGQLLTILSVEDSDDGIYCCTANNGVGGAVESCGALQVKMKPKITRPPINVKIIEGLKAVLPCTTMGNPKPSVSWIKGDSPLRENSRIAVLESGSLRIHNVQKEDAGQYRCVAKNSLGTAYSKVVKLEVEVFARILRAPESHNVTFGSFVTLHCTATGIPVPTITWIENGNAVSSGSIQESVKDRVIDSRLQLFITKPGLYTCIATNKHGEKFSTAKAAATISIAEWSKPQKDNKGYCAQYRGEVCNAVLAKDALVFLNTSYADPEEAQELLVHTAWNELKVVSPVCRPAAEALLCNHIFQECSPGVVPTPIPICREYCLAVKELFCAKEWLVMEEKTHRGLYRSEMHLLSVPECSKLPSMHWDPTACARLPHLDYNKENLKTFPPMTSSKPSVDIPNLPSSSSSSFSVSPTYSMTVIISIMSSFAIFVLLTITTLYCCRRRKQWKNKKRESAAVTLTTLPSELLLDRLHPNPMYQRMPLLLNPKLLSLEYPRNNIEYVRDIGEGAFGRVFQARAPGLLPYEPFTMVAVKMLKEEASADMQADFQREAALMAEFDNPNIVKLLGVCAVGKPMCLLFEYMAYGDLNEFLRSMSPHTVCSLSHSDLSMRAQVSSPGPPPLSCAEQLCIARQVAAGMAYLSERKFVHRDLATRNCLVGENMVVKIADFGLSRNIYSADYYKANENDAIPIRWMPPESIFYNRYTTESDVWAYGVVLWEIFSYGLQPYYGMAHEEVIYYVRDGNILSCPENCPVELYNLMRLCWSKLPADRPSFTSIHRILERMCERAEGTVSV

[2] = biological target: Platelet-derived growth factor receptor alpha (Homo sapiens) (UniProt P16234); details: at 0.1 µM
Chain of Platelet-derived growth factor receptor alpha (Homo sapiens) (P16234 whole entry): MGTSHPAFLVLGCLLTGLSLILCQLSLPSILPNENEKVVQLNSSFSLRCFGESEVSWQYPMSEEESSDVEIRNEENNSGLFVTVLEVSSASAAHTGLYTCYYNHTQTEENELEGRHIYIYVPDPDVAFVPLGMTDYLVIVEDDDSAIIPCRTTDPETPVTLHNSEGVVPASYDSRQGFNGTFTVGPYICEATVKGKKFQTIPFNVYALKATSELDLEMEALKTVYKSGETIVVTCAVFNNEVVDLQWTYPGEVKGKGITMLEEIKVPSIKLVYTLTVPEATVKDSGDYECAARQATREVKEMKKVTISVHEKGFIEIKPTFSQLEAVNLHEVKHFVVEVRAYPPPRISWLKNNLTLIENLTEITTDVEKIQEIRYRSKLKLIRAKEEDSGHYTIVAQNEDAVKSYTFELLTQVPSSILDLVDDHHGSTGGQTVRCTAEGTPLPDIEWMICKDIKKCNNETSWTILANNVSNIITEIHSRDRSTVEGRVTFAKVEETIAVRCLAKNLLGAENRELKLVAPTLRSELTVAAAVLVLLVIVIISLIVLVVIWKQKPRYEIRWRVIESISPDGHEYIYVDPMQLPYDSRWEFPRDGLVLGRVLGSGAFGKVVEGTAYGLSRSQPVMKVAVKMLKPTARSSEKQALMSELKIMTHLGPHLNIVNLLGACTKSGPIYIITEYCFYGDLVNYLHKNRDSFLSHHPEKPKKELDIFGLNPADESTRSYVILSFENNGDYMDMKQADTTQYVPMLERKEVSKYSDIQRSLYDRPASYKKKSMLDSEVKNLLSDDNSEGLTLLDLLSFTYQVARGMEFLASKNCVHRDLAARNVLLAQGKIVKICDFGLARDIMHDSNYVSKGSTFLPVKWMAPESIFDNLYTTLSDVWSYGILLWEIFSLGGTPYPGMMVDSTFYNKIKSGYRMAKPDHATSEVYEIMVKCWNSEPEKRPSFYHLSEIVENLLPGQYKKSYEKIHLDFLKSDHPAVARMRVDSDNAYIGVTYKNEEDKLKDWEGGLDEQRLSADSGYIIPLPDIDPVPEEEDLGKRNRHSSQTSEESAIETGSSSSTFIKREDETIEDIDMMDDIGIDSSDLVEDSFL

[3] = biological target: Platelet-derived growth factor receptor alpha (Homo sapiens) (UniProt P16234); details: at 1 µM
[4] = test system: Platelet-derived growth factor receptor alpha (Homo sapiens), P16234 [D842V]; details: at 0.1 µM
Chain of Platelet-derived growth factor receptor alpha (Homo sapiens), P16234 [D842V] (P16234 whole entry D842V): as the sequence (P16234 whole entry) above, with D842V counted along it

[5] = test system: Platelet-derived growth factor receptor alpha (Homo sapiens), P16234 [D842V]; details: at 1 µM
[6] = test system: Platelet-derived growth factor receptor alpha (Homo sapiens), P16234 [T674I]; details: at 0.1 µM
Chain of Platelet-derived growth factor receptor alpha (Homo sapiens), P16234 [T674I] (P16234 whole entry T674I): as the sequence (P16234 whole entry) above, with T674I counted along it

[7] = test system: Platelet-derived growth factor receptor alpha (Homo sapiens), P16234 [T674I]; details: at 1 µM
[8] = test system: Platelet-derived growth factor receptor alpha (Homo sapiens), P16234 [V561D]; details: at 0.1 µM
Chain of Platelet-derived growth factor receptor alpha (Homo sapiens), P16234 [V561D] (P16234 whole entry V561D): as the sequence (P16234 whole entry) above, with V561D counted along it

[9] = test system: Platelet-derived growth factor receptor alpha (Homo sapiens), P16234 [V561D]; details: at 1 µM
[10] = biological target: Platelet-derived growth factor receptor beta (Homo sapiens) (UniProt P09619); details: at 0.1 µM;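 note: reported value is the mean percent inhibition of the kinase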
Chain of Platelet-derived growth factor receptor beta (Homo sapiens) (P09619 whole entry): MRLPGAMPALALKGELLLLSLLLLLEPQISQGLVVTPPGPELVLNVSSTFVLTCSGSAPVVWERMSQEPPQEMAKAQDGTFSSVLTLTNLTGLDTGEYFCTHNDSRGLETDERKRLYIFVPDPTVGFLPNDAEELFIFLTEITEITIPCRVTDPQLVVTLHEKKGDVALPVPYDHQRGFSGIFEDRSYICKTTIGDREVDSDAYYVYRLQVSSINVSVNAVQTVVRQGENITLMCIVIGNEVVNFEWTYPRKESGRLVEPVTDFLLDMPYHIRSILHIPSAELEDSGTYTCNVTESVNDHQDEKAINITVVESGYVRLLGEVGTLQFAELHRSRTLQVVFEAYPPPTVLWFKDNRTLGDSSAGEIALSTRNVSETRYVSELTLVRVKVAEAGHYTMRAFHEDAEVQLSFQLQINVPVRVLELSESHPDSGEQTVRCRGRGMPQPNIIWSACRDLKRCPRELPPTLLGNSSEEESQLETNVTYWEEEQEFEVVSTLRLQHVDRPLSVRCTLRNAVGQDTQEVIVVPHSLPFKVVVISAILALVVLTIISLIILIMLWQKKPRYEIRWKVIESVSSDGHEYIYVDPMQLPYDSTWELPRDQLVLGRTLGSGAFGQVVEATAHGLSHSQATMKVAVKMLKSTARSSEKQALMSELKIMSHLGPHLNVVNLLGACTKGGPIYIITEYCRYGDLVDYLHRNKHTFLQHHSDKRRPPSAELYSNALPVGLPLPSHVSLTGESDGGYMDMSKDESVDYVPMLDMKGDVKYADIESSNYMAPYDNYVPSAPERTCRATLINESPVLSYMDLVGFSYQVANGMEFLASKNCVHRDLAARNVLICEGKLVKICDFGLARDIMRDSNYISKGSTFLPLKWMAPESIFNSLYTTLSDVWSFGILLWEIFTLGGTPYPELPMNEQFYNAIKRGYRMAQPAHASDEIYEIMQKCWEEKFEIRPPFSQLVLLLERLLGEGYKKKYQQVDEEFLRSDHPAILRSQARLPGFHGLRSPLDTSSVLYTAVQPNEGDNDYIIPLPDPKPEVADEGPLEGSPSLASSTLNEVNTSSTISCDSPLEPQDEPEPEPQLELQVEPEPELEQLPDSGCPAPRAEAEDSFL

| Compound | inhibition [1] [%] | inhibition [2] [%] | inhibition [3] [%] | inhibition [4] [%] | inhibition [5] [%] | inhibition [6] [%] | inhibition [7] [%] | inhibition [8] [%] | inhibition [9] [%] | inhibition [10] [%] |
| --- | --- | --- | --- | --- | --- | --- | --- | --- | --- | --- |
| COc1cc2c(cc1Nc1nc(N3CCc4ccccc43)c3cc[nH]c3n1)N(C(=O)CN(C)C)CC2 | 4.18 | 4.13 | 3.64 | 0.92 | -1.2 | 1.67 | 0.13 | -0.57 | 2.32 | 1.46 |
| NS(=O)(=O)c1ccc(N/N=C2\C(=O)Nc3ccc(C(=O)NCCc4c[nH]cn4)cc32)cc1 | 43.1 | 23.6 | 65.6 | 15.9 | 62.5 | 6.94 | 14.5 | 12.9 | 54.9 | 38.6 |
| CCn1c(-c2nonc2N)nc2cncc(C(=O)N3CC[C@H](N)C3)c21 | 3.51 | 7.67 | 6.08 | 4.02 | 5.6 | 6.8 | 8.93 | 2.86 | 1.28 | 4.13 |
| O=C(Nc1n[nH]c2nc(-c3ccco3)c(Br)cc12)C1CC1 | 6.32 | 4.56 | 12.9 | 0.77 | 4.15 | 5.19 | 6.07 | 0.75 | 4.4 | 3.97 |
| COc1cc2ncn(-c3cc(O[C@@H](C)c4ccccc4Cl)c(C(N)=O)s3)c2cc1OC | 14.1 | 37.9 | 73.8 | 27 | 77.1 | 7.94 | 50 | 32.4 | 81.5 | 29.8 |
| CCN1CCC(CC(=O)Nc2n[nH]c3nc(-c4cccs4)c(Br)cc23)CC1 | 6.39 | 1.61 | 5.44 | 1.12 | 6.22 | -1.25 | 3.53 | 2.04 | 4.21 | 4.9 |
| Cc1nn(C)c2cc(N(C)c3ccnc(Nc4cccc(S(N)(=O)=O)c4)n3)ccc12 | 6.58 | 22.9 | 61.2 | 7.33 | 36.1 | 5.29 | 15.1 | 23.2 | 70.1 | 18.2 |
| O=C1NC(=O)C(c2ccc(Cl)cc2)=C1Nc1ccc(Cl)c(C(=O)O)c1 | 2.23 | 1.93 | 7.23 | 1.16 | 2.61 | 0.45 | 1.25 | 3.89 | 3.15 | 4.09 |
| CS(=O)(=O)Nc1ccc(N/C=C2\C(=O)Nc3ccccc32)cc1 | 35.9 | 9.58 | 41.9 | 2.98 | 18 | 11.1 | 62.5 | 15 | 51 | 6.47 |
| CN(C)c1cc2c(Nc3ccc4nc(Cc5ccccc5)[nH]c4c3)ncnc2cn1 | 0.22 | 9.58 | 24.4 | 4.07 | 5.67 | 5.35 | 6.9 | 5.97 | 22.8 | 5.76 |
| CCc1cccc(NC(=O)Nc2ccc(Oc3ccc4nc(NC(=O)OC)[nH]c4c3)cc2)c1 | 31.1 | 88.5 | 96.8 | 11.7 | 20.5 | 75.7 | 100 | 86.6 | 94.5 | 40.4 |
| CS(=O)(=O)CCNCc1nc(-c2ccc3ncnc(Nc4ccc(F)c(Cl)c4)c3c2)cs1 | 2.48 | 11.7 | 25.9 | 1.4 | 10.4 | 10.8 | 8.67 | 2.8 | 9.09 | 3.34 |
| Nc1nc(-c2ccc3c(c2)C(=Cc2cc(Br)c(O)c(Br)c2)C(=O)N3)cs1 | 2.75 | 2.1 | 5.96 | 0.96 | 2.21 | 0.36 | -0.01 | 2.02 | 2.58 | 1.75 |
| CC(=O)Nc1cccc(C#Cc2cncnc2Nc2ccc(OCc3cccc(F)c3)c(Cl)c2)n1 | 2.93 | 2.49 | 8.73 | 1.14 | 2.21 | -0.15 | -0.14 | 3.24 | 1.4 | 6.88 |
| CNC(=O)c1cncc(/C=C/c2c(Cl)cccc2Cl)c1 | 6.78 | 8.07 | 21.1 | 0.55 | 4.33 | 1.59 | 5.24 | 14.1 | 43 | 5.46 |
| CS(=O)(=O)CCNCc1ccc(-c2ccc3ncnc(Nc4ccc(OCc5cccc(F)c5)c(C(F)(F)F)c4)c3c2)o1 | 2.72 | 2.57 | 6.52 | 2.53 | 4.33 | 5.78 | 5.59 | 3.25 | 3.17 | -0.33 |
| O=C1NC(=O)C(N2CCc3ccccc32)=C1c1ccc(Cl)cc1 | 3.86 | 13.4 | 15.4 | 3.39 | 6.57 | 10.4 | 7.21 | 3.93 | 6.68 |  |

| Compound | inhibition [1] [%] | inhibition [2] [%] | inhibition [3] [%] | inhibition [4] [%] | inhibition [5] [%] | inhibition [6] [%] | inhibition [7] [%] | inhibition [8] [%] | inhibition [9] [%] | inhibition [10] [%] |
| --- | --- | --- | --- | --- | --- | --- | --- | --- | --- | --- |
| NS(=O)(=O)c1cccc(-c2ccc3c(NC(=O)C4CC4)n[nH]c3c2)c1 | 4.13 | 3.24 | 9.75 | 1.86 | 7.06 | -0.86 | 1.24 | 3.88 | 6.54 | 0.91 |
| N#Cc1c(NC(=O)c2cccc3ccccc23)sc2c1CCCC2 | 4.97 | 6.56 | 12.2 | 4.04 | 4.85 | 4.77 | 9.67 | 3.45 | 6.79 | 3.17 |
| COc1cc2ncn(-c3cc(OCc4ccccc4Cl)c(C(N)=O)s3)c2cc1OC | 21.2 | 46.7 | 90.5 | 30.4 | 82.2 | 9.35 | 69.7 | 39.1 | 83.3 | 41 |
| COc1cc2ncn(-c3cc(O[C@H](C)c4ccccc4Cl)c(C(N)=O)s3)c2cc1OC | 78.2 | 73.2 | 100 | 42.1 | 88.2 | 56.5 | 97.2 | 50.5 | 87.3 | 59.7 |
| O=C1Nc2ccc(C(=O)c3ccco3)cc2C1=Cc1cc(Cl)c(O)c(Cl)c1 | 8.26 | 8.06 | 26 | 4.54 | 19.8 | 6.25 | 11.5 | 7.12 | 26.8 | 7.32 |
| CS(=O)(=O)CCNCc1ccc(-c2ccc3ncnc(Nc4ccc(OCc5ccccc5)c(Cl)c4)c3c2)o1 | 4.27 | 6.84 | 9.41 | 2.28 | 2.49 | 8.72 | 11.1 | 4.4 | 4.91 | 2.08 |
| COc1cc2ncn(-c3cc(OCc4ccccc4C(F)(F)F)c(C(N)=O)s3)c2cc1OC | 32.7 | 47.1 | 83.5 | 29.5 | 79.9 | 19.1 | 68 | 36.6 | 84.9 | 45 |
| Nc1nc(-c2ccccn2)c(-c2ccc3ncccc3n2)s1 | 4.69 | 5.63 | 11.4 | 1.02 | 1.79 | 3.45 | 7.4 | -0.56 | -1.5 | 6.46 |
| Fc1cccc(COc2ccc(Nc3ncnc4sc(-c5cccs5)cc34)cc2Cl)c1 | 2.36 | 2.17 | 5.87 | 1.25 | 2.11 | 3.52 | 9.66 | 4.39 | 4.26 | 3.06 |
| COc1cc(C)c(NC(=O)CN(C)C)cc1Nc1nc(Nc2cccc(F)c2C(N)=O)c2cc[nH]c2n1 | 28.9 | 7.3 | 16.9 | 1.18 | 3.96 | 0.9 | 3.29 | 1.13 | 10.8 | 2.12 |
| COc1ccc(-c2nn3ncccc3c2-c2ccnc(Nc3ccc(Cl)c(C(F)(F)F)c3)n2)cc1 | 1.1 | 3.58 | 7.86 | 0.96 | 1.8 | 3.16 | 5.2 | 3.43 | 3.24 | 2.18 |
| CCCN1CCC(Oc2cc(Nc3nc(Nc4cccc(F)c4C(N)=O)c4cc[nH]c4n3)c(OC)cc2Cl)CC1 | 8.65 | 3.93 | 11.6 | 0.78 | -0.29 | 2.51 | 1.04 | 1.89 | 4.25 | 4.35 |
| Cc1cc(O)cc(C)c1/C=C/c1cncc(-c2nn[nH]n2)c1 | 2.94 | 10.7 | 50.9 | 2.87 | 22.2 | 7.51 | 5.59 | 12.1 | 59.3 | 9.66 |
| CC1=C(C(=O)Nc2ccc3[nH]ncc3c2)C(c2ccc(Cl)c(Cl)c2)CC(=O)N1 (centres undefined) | 4.26 | 6.81 | 8.15 | 0.72 | 1.68 | 2.47 | 1.49 | 0.48 | 2.1 | 1.34 |
| COc1ccc(-c2ccncc2)cc1C(N)=O | 8.58 | 10.2 | 15.4 | 1.62 | 4.35 | 5.26 | 8.98 | 3.41 | 6.77 | 5.16 |
| Nc1ncnc2occ(-c3ccc(NC(=O)Nc4cc(C(F)(F)F)cc(C(F)(F)F)c4)cc3)c12 | 89.3 | 79.8 | 79.7 | 14.7 | 66.7 | 60.3 | 94.9 | 90.5 | 96 | 67.8 |
| CS(=O)(=O)CCN(CC#N)Cc1ccc(-c2ccc3ncnc(Nc4ccc(OCc5cccc(F)c5)c(Cl)c4)c3c2)o1 | 1.87 | 5.88 | 10.3 | 1.15 | 3.78 | 1.63 | 5.75 | 1.15 | 4.06 | 4.64 |
